Experimental findings from PubChem BioAssay (NCATS) are described below.

In one test the test system is TAB109. Kind of test: qHTS profiling for inhibitors of Plasmodium falciparum proliferation (AID 504749). Note: nearly all actives have a fitted effect of over 60% in size. Note: potency is the fitted concentration of half-maximal effect. The following applies: P. falciparum in erythrocytes, SYBR Green DNA, 72 h; series mostly up to 28.7 µM. In a few lines: (§1)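 P. falciparum-infected erythrocytes (0.3% parasitemia, 2.5% hematocrit) incubated with compound 72 h at 37 C, 5% CO2. Parasite DNA detected by SYBR Green after lysis, overnight at room temperature; normalised to 0.29 uM artemisinin and DMSO.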

The test system of another test is TAB113. The test is described as above. The settings on record: P. falciparum in erythrocytes, SYBR Green DNA, 72 h; series mostly up to 28.7 µM. In a few lines:
as §1

The subject of the next test is TAB165. The description is as above. The following applies: P. falciparum in erythrocytes, SYBR Green DNA, 72 h; series mostly up to 28.7 µM. In a few lines: as §1
For another test, the system named is W2. The test is described as above. The settings on record: P. falciparum in erythrocytes, SYBR Green DNA, 72 h; series mostly up to 28.7 µM. The method in brief:
as §1

Test [1] concerns CRL-7250. Kind of test: Cytotoxic Profiling of Annotated Libraries Using Quantitative High-Throughput Screening (AID 1296008). For max response: % is set by controls: 0 for no effect and ±100 for the full control effect. Note: nearly all actives have a fitted effect of over 60% in size. The following applies: Five cell lines viability, CellTiter-Glo ATP luminescence, 48-72 h; max response: stronger effect = lower value. In a few lines:
(§2)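 Cells exposed to compounds for 48 or 72 hr at 37 degrees Celsius. Viability read as ATP-coupled luminescence with CellTiter-Glo after 10 min at room temperature.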
(In general: ATP-based viability assays read luminescence as a measure of living cells.)

The subject of a further test is HEK293. The description is as above. The following applies: Five cell lines viability, CellTiter-Glo ATP luminescence, 48-72 h; max response: stronger effect = lower value. The method in brief:
as §2

The test system of test [2] is HaCat. Described as above. The settings on record: Five cell lines viability, CellTiter-Glo ATP luminescence, 48-72 h; max response: stronger effect = lower value. In a few lines:
as §2

In another test the test system is KB-3-1. The test is described as above. The following applies: Five cell lines viability, CellTiter-Glo ATP luminescence, 48-72 h; max response: stronger effect = lower value. In a few lines:
as §2

For test [3], the system named is NIH3T3. The description is as above. The settings on record: Five cell lines viability, CellTiter-Glo ATP luminescence, 48-72 h; max response: stronger effect = lower value. The method in brief: as §2
Test [4] deals with HACAT. Put plainly: qHTS assay to identify novel small-molecules to repurpose for Merkel cell carcinoma treatment (AID 1296009). Note: nearly all actives have a fitted effect of over 60% in size. The following applies: MCC and control cell lines, CellTiter-Glo viability, 72 h; at 44.8 µM (top of the series) unless noted. The method in brief:
(§3)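 Cells were treated for 72 hr at 37 degree celsius with compounds in 8- or 11-point dose response. Viability was read by CellTiter-Glo luminescence, normalized to no-cell (cytotoxicity) and DMSO controls.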
A general note: In qHTS, concentration-response curves come from the screen itself.

The next test has as its system MCC-13. The test is described as above. The settings on record: MCC and control cell lines, CellTiter-Glo viability, 72 h; series mostly up to 46 µM. The method in brief: as §3
A further test concerns MKL-1. The test is described as above. The following applies: MCC and control cell lines, CellTiter-Glo viability, 72 h; series mostly up to 46 µM. The method in brief:
as §3

In a further test the test system is MKL-2. The description is as above. The settings on record: MCC and control cell lines, CellTiter-Glo viability, 72 h; series mostly up to 46 µM. In a few lines:
as §3

In the next test the test system is UISO. Described as above. The settings on record: MCC and control cell lines, CellTiter-Glo viability, 72 h; series mostly up to 46 µM. The method in brief:
as §3

The next test concerns WaGa. Described as above. The following applies: MCC and control cell lines, CellTiter-Glo viability, 72 h; series mostly up to 46 µM. In a few lines: as §3
A further test relates to C33A. Kind of test: Primary qHTS to identify gynecologic anti-cancer compounds using libraries of approved drugs and bioactive compounds (AID 1345084). Note: % is set by controls: 0 for no effect and ±100 for the full control effect; nearly all actives have a fitted effect of over 55% in size. The settings on record: Gynecologic cancer cell panel viability, ATPlite luminescence, 48 h; series mostly up to 57.5 µM. The method in brief: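 Luminescence from the ATPlite ATP-monitoring reagent indicates viable cell number; lower signal means cytotoxicity. Cells received compound 16 h after seeding and were exposed for 48 h across five concentrations.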

Test [5] has as its system CRL-7250. Put plainly: qHTS assay to identify novel small-molecules to repurpose for Merkel cell carcinoma treatment (AID 1296009). Note: nearly all actives have a fitted effect of over 60% in size. The following applies: MCC and control cell lines, CellTiter-Glo viability, 72 h; series mostly up to 44.8 µM. In a few lines: as §3
The next test has as its system HEK293T. The description is as above. The settings on record: MCC and control cell lines, CellTiter-Glo viability, 72 h; at 44.8 µM (top of the series). The method in brief:
as §3

A further test relates to MCC-26. The description is as above. The following applies: MCC and control cell lines, CellTiter-Glo viability, 72 h; series mostly up to 46 µM. In a few lines:
as §3

Test [6] has as its system NIH3T3. Described as above. The following applies: MCC and control cell lines, CellTiter-Glo viability, 72 h; at 44.8 µM (top of the series) unless noted. The method in brief: as §3

Several values for one entry are separate records, joined by “and”; a condition that tells them apart may be missing. Equal entries are not always repeated. Results filed as inconclusive are left out. Unmarked numbers belong to inactive results. Activity calls are given as the source filed them. Calls come from the whole dose curve; as a rule, active = well fitted curve in the direction sought with a large enough effect; inconclusive = small, poorly fitted or top-dose-only effect, or another doubt; inactive = no such curve, though single readings can be large; an effect the other way counts as inactive or inconclusive.

In the case of `Nc1ccncc1`, the Potency result with TAB109, in the test with TAB113, in the test with TAB165, with W2, in the test on MCC-13 and in the test with MKL-1 was “inactive” in each case. The Potency entry with MKL-2, in the test on UISO, in the test on WaGa and in the test on C33A was “inactive” throughout. For the same molecule, the max response was 4.16% in the test with CRL-7250 [1], -0.798% in the test with HEK293, 14.9% in the test on KB-3-1 and 2.18% in the test on NIH3T3 [3]. Also, the molecule was classed as inactive in the test with HaCat [2] and with HACAT [4].
With `C#CCN(C)[C@H](C)Cc1ccccc1`, the max response in the test with CRL-7250 [1] is -4.73%; in the test with HaCat [2] it was -9.07% and 1.92%; with KB-3-1, 4.15% and -12%; in the test with NIH3T3 [3], 3.34%. Besides, the molecule was called inactive with CRL-7250 [1], with NIH3T3 [3], in the test on CRL-7250 [5], with HEK293T and in the test with NIH3T3 [6]. The Potency result in the test on MCC-13, with MCC-26, with MKL-1, in the test on MKL-2, in the test on UISO and in the test on WaGa was “inactive” in each case. In addition, the Potency entry in the test on C33A was “inactive”.
With `CCCC(C)(COC(N)=O)COC(=O)NC(C)C` (stereo not drawn), the Potency result in the test on TAB109, in the test with TAB113, in the test on TAB165, with W2, in the test on MCC-13 and in the test with MCC-26 was “inactive” throughout. Moreover, the Potency entry in the test with MKL-1, with MKL-2, in the test on UISO, in the test on WaGa and in the test on C33A was “inactive” each time. The result in the test on CRL-7250 [1], in the test on KB-3-1, in the test on NIH3T3 [3], in the test on CRL-7250 [5], with HEK293T and with NIH3T3 [6] was inactive. In addition, the max response in the test with HaCat [2] was -8.86% and 1.84%; in the test on KB-3-1 it was -16.5%; with NIH3T3 [3], -10.4%.
Regarding `CCC(COC(=O)c1cc(OC)c(OC)c(OC)c1)(c1ccccc1)N(C)C` (stereo not drawn), the Potency entry with TAB109, in the test with TAB113, in the test on MCC-13, in the test with MCC-26, with MKL-1 and in the test with MKL-2 was “inactive” throughout. For the same molecule, the Potency entry in the test with UISO, in the test with WaGa and with C33A was “inactive” in each case. In the test with W2, the Potency was 6.75 µM (active). The max response with CRL-7250 [1] is -3.97%; in the test on KB-3-1 it was 3.84%. Further, the result in the test with HaCat [2], in the test on NIH3T3 [3], with HACAT [4] and in the test with NIH3T3 [6] was inactive.
As to `COc1ccc(C(CN(C)C)C2(O)CCCCC2)cc1` (stereo not drawn), the Potency entry in the test with TAB109, in the test with TAB113, in the test with TAB165, with MCC-13, with MKL-1 and in the test with MKL-2 was “inactive” in each case. In addition, the Potency result with UISO, in the test on WaGa and in the test with C33A was “inactive” each time. For the same molecule, in the test with W2, the Potency was 1.9 µM (active). Also, the max response is -3.43% and 1.19% in the test on CRL-7250 [1]; 1.09% and -4.23% in the test with HaCat [2]; 2.29% and -2.64% in the test on KB-3-1; 2.42% in the test with NIH3T3 [3]. In addition, the result with NIH3T3 [3], in the test with HEK293T and in the test with NIH3T3 [6] was inactive.
For `CNC(=O)c1ccc(N2C(=S)N(c3ccc(C#N)c(C(F)(F)F)c3)C(=O)C23CCC3)cc1F`, the molecule was called inactive with CRL-7250 [1], in the test on HaCat [2], with CRL-7250 [5], with HACAT [4] and in the test on HEK293T. For the same molecule, the max response is 0.285% and 2.98% with KB-3-1; 3.77% and -4.83% in the test on NIH3T3 [3]. Moreover, the Potency result in the test on MCC-13, in the test on MKL-1, with MKL-2, in the test with UISO, with WaGa and in the test on C33A was “inactive” in each case.
